# TRPM1 prom inh: MITF TRPM1 promoter inhibition in SK-MEL-5 cells | SK-MEL-5 TRPM1 promoter luciferase, 24 h | inhibition, % at 12.5 µM | hit rate 0.83% among 330,000;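 active = mean inhibition across replicates of 60% or more, whatever share of single replicates reaches that level; inconclusive = some that reach 60%, reason not given; inactive = mean inhibition across replicates below 60%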
# Shn3 inh set2: Schnurri-3 reporter inhibition in Clone20 osteoblasts; inhibition, % at 12.5 µM; hit rate 0.52% among 360,000; Clone20 osteoblast Shn3 3'UTR firefly luciferase, 24 h;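 active = mean inhibition of at least 75% with every replicate also reaching 75%; inconclusive = mean inhibition at least 75% but some replicate below; inactive = mean inhibition below 75%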;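 also: 0% = median of neutral control wells and 100% = pilot-screen positive control compound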
# EBV LMP1 NFkB: inhibitors of Epstein-Barr LMP1-induced NF-kappaB reporter; LMP1-induced NF-kappaB luciferase reporter cells, luminescence; inhibition, % at 12.5 µM; hit rate 0.69% among 350,000; AID 504558; in the data active = inhibition above about 41%; inconclusive = no clear call, values can overlap the other calls;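 also: 0% = neutral control wells and 100% = reference inhibitor control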
# Peg3 promoter: Peg3 promoter activity inhibition; HeLa PEG-Prom luciferase reporter, luminescence, overnight; inhibition, % at 20 µM; hit rate 1.7% among 360,000;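 active = inhibition of at least 50% at 20 µM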
# KKLEB cytotox: reduces viability of KKLEB cystic fibrosis airway cells | KKLEB CF airway cells viability, ATPlite luminescence, overnight; active compounds read low; cells stimulated with P. aeruginosa culture filtrate | activity change (cytotoxicity), % at 5 µM | hit rate 0.36% among 360,000 | AID 602141;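 active = corrected activity change at or below -50% at 5 µM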
# CF NFkB block: cystic fibrosis NF-kB activation inhibition; KKLEB NF-kB-GFP reporter, PAF-induced, GFP fluorescence overnight; inhibition, % at 5 µM; hit rate 0.86% among 360,000;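 active = at least 50% inhibition at 5 µM, scaled per plate between neutral and stimulator controls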;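 also: PAF is a Pseudomonas aeruginosa culture filtrate used as stimulus; plate controls were PAF-stimulated DMSO wells for no effect and unstimulated DMSO wells for full effect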
# * marks the source's active call; other numbers are inactive results; ? = inconclusive; / = no result shown. Only some compounds are listed: those with a hit (about 2.9% of all), similar ones and a draw of the others.
SMILES,TRPM1 prom inh,Shn3 inh set2,EBV LMP1 NFkB,Peg3 promoter,KKLEB cytotox,CF NFkB block
CN(CC(=O)Nc1cccc(Cl)c1)S(=O)(=O)/C=C/c1ccccc1,/,18,-7,23,-6,5
CCOC(=O)c1c(N/C=C(\C#N)c2nc(-c3ccc(OC(C)=O)cc3)cs2)sc2c1CCC2,5,-29,7,-12,-10,-14
CCn1c(C)cs/c1=N\S(=O)(=O)c1ccccc1,1,-7,-1,-42,-7,8
O=C(NCc1ccccc1)c1cc(C2COCCN2C(=O)c2ccc3c(c2)CCO3)on1 (stereo not drawn),/,4,/,2,-4,-41
COC(=O)c1cc2n(n1)CCN(Cc1ccccc1Cl)C2=O,-8,-3,70*,7,-1,-1
CCOC(=O)C1(C)CCCCCN1C(=O)c1ccc(OC)cc1 (stereo not drawn),/,5,/,-1,9,1
O=C(NN1CCCCC1)NN1CCCCC1,/,-8,/,2,-9,9
CCC(CO)Oc1cc(NCc2ccc(O)cc2)c2ncn(C(C)C)c2c1 (stereo not drawn),-9,-17,3,2,-3,7
NC(N)=N/N=C(\N=Nc1ccccc1)c1cccc2cccnc12,3,21,3,-12,-1,-4
CC(C)n1cc2c(N)ncnc2n1,9,9,5,10,-1,-10
OC(c1cccnc1)c1nc(-c2ccc3c(c2)OCO3)cs1 (stereo not drawn),/,-26,/,-25,2,10
CCOC(=O)N(C)c1c(CC)nc2c(OCc3ccc(F)cc3)cccn12,/,6,/,8,2,-8
O=C(c1ccccc1)c1coc2c1C(=O)c1ccccc1C2=O,24,-23,-16,-140,5,52*
Cc1ccccc1-n1sc2cc(F)ccc2c1=O,6,-16,3,73*,1,6
CCc1ccc(-c2cc(C(F)(F)F)n3nc(C(=O)Nc4cnn(Cc5ccc(C)cc5)c4)cc3n2)s1,54,91*,-15,43,-13,-7
Cc1ccc2c(c1)sc(=NC(=O)c1cccs1)n2C,35,4,33,-25,-66*,-34
CCN(CC(=O)Nc1ccc2c(c1)OCCO2)C(=O)c1ccc([N+](=O)[O-])s1,71*,-3,-2,-32,-4,-10
Cn1ncc2c(O/N=C(\N)c3ccc(C(F)(F)F)cc3)ncnc21,9,27,-11,107*,-2,7
O=c1[nH]c(=O)n(C2C[C@H](O)[C@@H](CO)O2)cc1C(F)(F)F (stereo partly drawn),8,48,35,20,-3,-1
COc1ccc2cc1Oc1ccc(cc1)C[C@H]1c3c(cc4c(c3Oc3cc5c(cc3OC)CCN(C)[C@@H]5C2)OCO4)CCN1C,63*,-30,-89,87*,-22,9
CCCCCCCCCCOC(=O)Cn1c(COc2ccccc2C)[n+](C)c2ccccc21,5,?,18,107*,-42,60*
CCCCn1c(=NC(C)=O)c(C#N)cc2c(=O)n3cccc(C)c3nc21,-2,29,-3,20,-1,-173
COc1ccc(/C=N/NC(=O)c2nc(-c3ccccc3)n(-c3ccccc3)n2)cc1,-12,-6,1,-3,13,-30
O=C(CCOc1cccc(Br)c1)Nc1ccc(F)c(S(=O)(=O)N2CCOCC2)c1,1,41,16,34,7,10
COCCCN1C(=O)C(CC(=O)NC2CC2)CC(C(=O)N(C(C)C)C(C)C)=C1C (stereo not drawn),/,-3,/,3,0,-7
SMILES,TRPM1 prom inh,Shn3 inh set2,EBV LMP1 NFkB,Peg3 promoter,KKLEB cytotox,CF NFkB block
Clc1cccc(CNc2ccn3nc(-c4cccc(OCc5ccccc5)c4)cc3n2)c1,/,-12,/,-13,-23,38
Cc1ccnc(NC(=O)CCC(=O)c2cccs2)c1,41,40,59*,21,-26,0
CCc1nc2ccc(C(=O)NC3CCN(Cc4ccccc4)CC3)cn2c1N(CC)Cc1cccc(Br)c1,/,-3,/,94*,-41,24
CCN(c1ccccc1)S(=O)(=O)c1ccc(Cl)c(NC(=O)CSc2nc(N)cc(=O)[nH]2)c1,/,9,-8,-2,8,8
CC(C)(C)c1cc(C(=O)N/N=C/c2ccccc2O)n(-c2ccccc2)n1,48,91*,9,50*,4,-10
O=C(NN=Cc1c(O)ccc2ccccc12)C1CC1,49,77,2,40,-4,-4
COc1cccc(OC)c1C(=O)NCCc1ccccc1,18,-6,-2,2,-10,9
C=CC[C@H](CC(=O)N(CCO)Cc1ccccc1)C(=O)NC[C@H](OC(=O)[C@@H](CC=C)Cc1ccc(F)cc1)c1ccccc1,17,89*,4,60*,-5,28
CC(=O)Nc1ccc(N(CC(O)Cn2c3ccccc3c3ccccc32)S(=O)(=O)c2ccc(C)cc2)cc1 (stereo not drawn),10,29,-8,61*,-11,4
Cc1nn(-c2ccccc2)c(Cl)c1C(=O)NCCCCNC(=O)c1c(C)nn(-c2ccccc2)c1Cl,6,-32,61*,-5,2,7
O=C(NC(=S)N1CCN(c2ccccn2)CC1)c1ccco1,4,-10,54*,3,-4,2
CCCCCCCN1C(Nc2ccccc2)=NC[C@@H]1Cc1ccccc1,-7,86*,2,40,-12,7
COc1ccc(/C=C/C(=O)OCCNC(=O)c2ccncc2)cc1OC,5,16,2,11,-2,-3
O=C(C[C@H]1C/C=C\CC[C@H](Cc2ccc(F)cc2)C(=O)O[C@@H](c2ccccc2)CNC1=O)N[C@@H](CO)Cc1ccccc1,1,26,5,66*,4,14
COc1ccc(/C=C2/SC(=O)N(CCC(=O)Nc3ccccc3)C2=O)cc1OC,4,-3,-9,10,-54*,60*
C[C@@H]1CN([C@H](C)CO)C(=O)CCCn2nncc2CO[C@H]1CN(C)S(=O)(=O)c1ccc(Oc2ccccc2)cc1,/,-10,-2,3,-14,-1
CC(=O)Nc1ccc(NC2=Nc3ccccc3N3C2=Nc2c(c(C)nn2-c2ccccc2)C3c2ccccc2)cc1 (stereo not drawn),79*,14,?,90*,15,3
CN1OC[C@@H]2CN(S(=O)(=O)c3ccccc3)[C@H](c3ccccc3Br)C[C@@H]21,/,-4,/,10,6,-18
COC1CCCN(Cc2cn(C)nc2-c2ccc(Oc3ccccc3)cc2)C1 (stereo not drawn),-15,21,4,7,-16,-41
CCOc1ccc(C(=O)Nc2cc(-c3nc4ccccc4[nH]3)ccc2Cl)cc1[N+](=O)[O-],-9,-11,-7,62*,-53*,39
O=C(CCc1ccccc1)NC(=S)Nc1cccc(C(=O)O)c1,-2,-49,-5,-54,12,-13
CC1CCCC(NC(=O)COC(=O)CCC(=O)c2cccs2)C1C (stereo not drawn),6,-7,57*,-4,2,-7

# Screening data (PubChem BioAssay)
